The full list was thinned out, with hits kept by preference.
Marburg entry inh – blocks Marburg virus binding to or entry into cells; Marburg virus pseudotyped entry inhibition, cell reporter; Potency, µM (titrated, usually from 37.8 µM), most hits filed as inhibitors; actives 1.8% (n = 300,000); AID 540276; calls by dose curve; tested in HEK293 cells
Shiga toxin inh – blocks Shiga toxin action in Vero cells; Vero cells, Shiga toxin protein synthesis inhibition reporter; inhibition, % at 38.7 µM; actives 9.2% (n = 290,000); AID 2315; in the data active = inhibition mostly above about 28%, no sharp cut-off; inactive = mostly below about 43%
LASV entry inh – Lassa virus entry inhibition; Lassa virus pseudotype entry inhibition, cell reporter; Potency, µM (titrated, usually from 37.9 µM), actives largely listed as inhibitors; actives 1.2% (n = 300,000); calls by dose curve; tested in HEK293 cells; also: nearly all actives have a fitted effect of over 50% in size
AMA1-RON2 inh – AMA1-RON2 (P. falciparum) interaction inhibition | AlphaScreen AMA1-biotinylated RON2 peptide binding | AID 720542 | actives 0.2% (n = 360,000) | Potency, µM (doses to about 58.2 µM), actives largely listed as inhibitors; active = well fitted inhibition curve with a large enough effect; inconclusive = small, poorly fitted or top-dose-only effect; inactive = no such curve, though single readings can be large or run the other way; also: nearly all actives have a fitted effect of over 45% in size
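AMA1 (3D7) with his tag at 25 nM final met compounds first, then biotinylated RON2 peptide at 25 nM; detection used donor plus acceptor beads, 10 µg/mL apiece, read by AlphaScreen after 30 min at room temperature.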
Cycloheximide cs – affects cycloheximide protein synthesis inhibition readout, counter-screen; actives 12% (n = 300,000); max response, %; cell reporter, cycloheximide protein synthesis inhibition counterscreen; in the data active = max response mostly above about 13%, no sharp cut-off; inactive = mostly below about 14%; also: read at 38.3 µM for the half of the compounds with a filed dose
Numbers stand for hits; 0 = inactive; ? = inconclusive; - = not tested or not shown; + = active, no number; [ ] = remark or other dose.

SMILES	Marburg entry inh	Shiga toxin inh	LASV entry inh	AMA1-RON2 inh	Cycloheximide cs
COc1cccc(-c2nn(-c3ccccc3)cc2CNC(C)Cn2cncn2)c1 (stereo not given)	?	111	0	0	34
CN(C)c1ccc(N=Nc2ccccc2Br)cc1	-	37.0	-	11.2µM	38.1
Cc1ccc(C(=O)NCC(=O)Nc2ccc(S(=O)(=O)Nc3cc(C)nc(C)n3)cc2)cc1	-	-	-	0	-
COc1ccc(NC(=O)c2cc(-c3ccc(C)o3)nc3ccccc23)cc1OC	?	80	0	0	38
COc1cc(/C=C(/C#N)c2nc3ccccc3c(=O)[nH]2)ccc1O	0	0	0	0	0
Cc1cc(NC(=O)c2cccs2)ncc1NC(=O)c1cccc(F)c1	0	66	0	0	42
CCc1ccc2oc(C(=O)Nc3ccccc3C(=O)OC)cc(=O)c2c1	0	-	0	-	-
O=C(CSc1ccc(F)cc1)Nc1ccccc1N1CCOCC1	-	0	-	0	0
CC(=O)C1(C)CCC2C3C=C(C)C4=CC(=O)CCC4(C)C3CCC21C (stereo not given)	11µM	-	?	0	-
COC(=O)c1c(Oc2ccc(C(C)=O)cc2)nnc(-c2ccccc2)c1-c1ccccc1	6.3µM	-	?	-	-
O=C(C1CCCCC1)N1C[C@H](n2cc(-c3ccc(F)cc3)nn2)[C@H](O)C[C@@H]1c1ccc(Cl)cc1	3.5µM	-	-	-	-
COc1ccc(C(=O)NC(=S)NNC(=O)Cc2cccs2)cc1	0	54.8	0	0	17.9
CC(C)(C)c1cc(NCCCn2ccnc2)n2ncc(-c3ccc(Cl)cc3)c2n1	?	87	?	0	58
CN(C)/C=C/c1oc2ccc(O)cc2c1[N+](=O)[O-]	0	146	0	0	0
CCn1nnc2cc(C(=O)Nc3cccc(Cl)c3)ccc21	-	-	0	-	-
O=C(c1cc(COc2ccc(F)cc2Cl)on1)N1CCC(c2ccncc2)CC1	?	0	?	?	0
Cc1ccc(-c2cn3c(n2)sc2cc(C(=O)NCc4cccs4)ccc23)cc1	-	-	0	-	-
Cc1ccc(Cl)c(N/C=C/C(=O)c2ccccc2)c1	-	66	-	0	68
CCOc1ccc(/C=C/C(=O)Nc2cccc(C(C)=O)c2)cc1	0	64	0	0	27
O=C(N/N=C/c1cccnc1)c1cccc(F)c1	0	23	0	0	20
COc1cccc(NC(=O)CN2CCSc3ccccc32)c1	?	0	?	0	0
COc1ccc(/C=N/NC(=O)c2ccco2)cc1OCc1ccccc1	?	42.5	0	0	19.2
O=C(CCNS(=O)(=O)c1ccc2c(c1)CCN2C(=O)C1CC1)Nc1ccc(Cl)cc1	-	-	0	-	-
CC(CCc1ccccc1)NC(=O)Cn1c(=O)nc(-c2ccccc2)c2cc(Cl)ccc21 (stereo not given)	-	-	0	-	-
Cn1cccc1C(=O)OCC(=O)Nc1ccc2c(c1)OCO2	0	64	0	0	33
SMILES	Marburg entry inh	Shiga toxin inh	LASV entry inh	AMA1-RON2 inh	Cycloheximide cs
CCc1ccc(OCC(=O)Nc2cc3oc4ccccc4c3cc2OC)cc1	0	-	0	-	-
O=C(/C=C\Nc1ccccn1)c1ccc(Cl)cc1	6.5µM	75	?	0	33
COc1ccc(NC2CCCN(C(=O)CN3CCOC3=O)C2)cc1 (stereo not given)	-	62.0	-	0	37.9
Cc1ccccc1OC[C@H](O)Cn1c(N2CCN(c3ccccc3)CC2)nc2c1c(=O)[nH]c(=O)n2C	0	-	-	-	-
Nc1ccc(C(=O)C(=O)c2ccc(N)cc2)cc1	-	0	-	0	0
CCOc1cc(C(=O)NCc2ccco2)cc(OCC)c1OCC	-	0	-	0	0
CCN(CC)S(=O)(=O)c1ccc2c(c1)c(=O)c(C(=O)N(C)Cc1ccccc1)cn2C	0	-	0	-	-
CC(=O)NCCC(=O)N1CCc2c([nH]c3ccccc23)C1c1cccc(Cl)c1 (stereo not given)	?	0	0	0	0
Cc1nc2sc(C#N)c(N)c2c2c1CCCC2	0	0	0	0	0
COCC(C)NC(=O)c1cc2c(ccc3ccccc32)oc1=O (stereo not given)	-	22	-	0	24
COc1ccc(NC(=O)c2ncoc2-c2ccco2)cc1Cl	-	-	0	-	-
Cc1nn(CCC(=O)Nc2ccc(Cl)cc2)c(C)c1S(=O)(=O)N1CCCCC1	-	-	0	-	-
CCOc1ccc(CNc2ccc(N3CCCC3)cc2)cc1	0	0	0	?	17
COc1ccccc1CC(=O)Nc1ccc2nc(N3CCC(C)CC3)cc(C)c2c1	0	-	?	-	-
C=C(NC(=O)C(=C)NC(=O)c1csc(C2=NC3c4csc(n4)C4NC(=O)c5csc(n5)C(C(C)(O)C(C)O)NC(=O)C5CSC(=N5)/C(=C/C)NC(=O)C(C(C)O)NC(=O)c5csc(n5)C3(CC2)NC(=O)C(C)NC(=O)C(=C)NC(=O)C(=C)NC(=O)C(C(C)C)NC2C=Cc3c(C(C)O)cc(nc3C2O)C(=O)OC4C)n1)C(N)=O (stereo not given)	4µM	-	6.3µM	0	-
Cc1cc(NC(=O)NC(=O)c2ccccc2F)no1	?	77.3	0	0	31.6
COc1ccc(/C=N\NC(=O)c2ccccc2Br)cc1COc1c(F)c(F)cc(F)c1F	6.31µM	0	?	0	0
CSc1nc(N)c2ncn([C@@H]3O[C@H](COP(=O)(O)OP(=O)(O)O)C(O)[C@H]3O)c2n1 (stereo not given in full)	0	-	0	-	-
CCOc1ccc2c(c1)-c1c(ssc1=S)C(C)(C)N2C(=O)CSC1=NCCS1	?	0	?	10µM	0
O=C(NCCc1ccc(Cl)cc1)c1cnc2n(c1=O)CCS2	-	+	-	0	41
CC(C)(C)C1CCC2(CC1)NC(=S)N(c1ccccc1)N2 (stereo not given)	0	42	0	0	24
CCOC(=O)c1cccc(NC(=O)NCCc2c(C)nn(C)c2C)c1	-	-	0	-	-
Cn1cccc1/C=N/NC(=O)Cc1ccccc1	0	0	0	0	0
O=C(O)c1ccc(/C=C2\COc3ccccc3C2=O)cc1	?	0	?	0	22
O=C(Nc1ccc(N2CCCCC2)cc1)c1ccccc1	?	88	7.3µM	0	0
SMILES	Marburg entry inh	Shiga toxin inh	LASV entry inh	AMA1-RON2 inh	Cycloheximide cs
O=C(Nc1ccc(OCC(F)(F)C(F)F)c(C(F)(F)F)c1)c1ccc(Cl)cc1	15.8µM	-	?	0	-
Cc1cc(C)nc(N/N=C/C(Cl)=C/c2ccccc2)n1	?	49.7	?	0	29.8
Cc1cc(C)c(Cn2c3ccccc3c3cnn(CC(=O)NCCc4ccccc4)c(=O)c32)c(C)c1	0	-	0	-	-
Cc1ccc(NC(=O)C2CCN(C(=O)c3cnn(-c4ccccc4)c3-n3cccc3)CC2)cc1C	0	-	0	-	-
COc1cccc(C(NC(C)=O)c2nc(-c3cccc(C(C)C)c3)cs2)c1 (stereo not given)	-	-	-	0	-
COc1cccc(CO[C@H]2C=C[C@@H](c3ccccc3)O[C@H]2COC(C)=O)c1	0	-	-	-	-
COC1=C(N)C(=O)c2nc(-c3nc(C(=O)O)c(C)c(-c4ccc(OC)c(OC)c4O)c3N)ccc2C1=O	0.058µM	0	0.082µM	0	0
Cc1ccc(S(=O)(=O)c2nc(S(=O)(=O)c3ccc(C)cc3)c(NCCCOC(C)C)s2)cc1	0	-	?	-	-
COc1ccccc1Nc1sc(C(=O)c2ccc3c(c2)OCO3)c(N)c1S(=O)(=O)c1ccccc1	-	-	0	-	-
CCCC(=O)n1nc(-c2ccco2)nc1NCc1ccccc1Cl	?	-	0	-	-
Cc1ccccc1C(=O)Nc1cccc(-c2cn3ccccc3n2)c1	?	0	?	0	21
c1ccc(COc2ccc(OCCN3CCCCC3)cc2)cc1	?	47	0	0	87
O=C(Nc1c(-c2ccccc2)nc2sccn12)c1ccccc1	0	0	0	0	0
COc1cccc(Nc2nccc(-c3cnn4ncccc34)n2)c1	-	-	0.56µM	-	-

Assay outcomes from PubChem BioAssay.
